Reference: PubChem BioAssay (NCATS)
Records with an inconclusive call do not appear. Entries that show only a call come without a potency. Calls of active or inactive are those of the source. Calls follow the shape of the dose curve; as a rule, active = well fitted curve in the direction sought with a large enough effect; inconclusive = small, poorly fitted or top-dose-only effect, or another doubt; inactive = no such curve, though single readings can be large; an effect the other way counts as inactive or inconclusive.

target: Tyrosine-protein kinase Yes (Homo sapiens) (UniProt P07947); test: qHTS for small molecule inhibitors of Yes1 kinase: Primary Screen (AID 686947); conditions: Yes1 kinase biochemical qHTS inhibition; series mostly up to 76.9 µM; also: nearly all actives have a fitted effect of over 60% in size; also: potency is read from the fitted curve at half-maximal effect
Method in brief: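 In this qHTS format, inhibition is expressed relative to DMSO controls with enzyme (maximum) and without enzyme (minimum). The 60 min room-temperature reaction uses 0.1 mM ATP, with ADP detected by luminescence.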

Tyrosine-protein kinase Yes (Homo sapiens), sequence (P07947 whole entry, looked up): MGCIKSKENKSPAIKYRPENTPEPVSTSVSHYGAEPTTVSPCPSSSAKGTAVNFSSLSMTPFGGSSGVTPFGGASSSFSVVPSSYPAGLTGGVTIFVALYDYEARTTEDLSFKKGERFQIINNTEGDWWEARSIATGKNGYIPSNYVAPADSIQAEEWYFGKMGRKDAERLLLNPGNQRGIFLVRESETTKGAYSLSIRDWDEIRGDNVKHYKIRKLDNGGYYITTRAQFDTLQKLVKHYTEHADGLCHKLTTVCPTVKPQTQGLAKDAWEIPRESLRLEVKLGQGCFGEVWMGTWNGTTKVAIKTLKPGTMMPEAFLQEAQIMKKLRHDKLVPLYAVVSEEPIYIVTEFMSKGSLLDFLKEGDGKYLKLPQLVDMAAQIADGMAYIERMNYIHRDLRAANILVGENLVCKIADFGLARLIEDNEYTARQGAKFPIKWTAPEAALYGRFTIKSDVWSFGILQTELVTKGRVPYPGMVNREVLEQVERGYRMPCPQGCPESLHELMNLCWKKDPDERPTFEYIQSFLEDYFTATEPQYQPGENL

Q: Which Potency does the source give for `O=C(N[C@@H](c1ccccc1)[C@@H]1CCCCN1)c1cccc(C(F)(F)F)c1Cl` here?
A: inactive

Q: For `O=c1cc(N2CCOCC2)oc2c(-c3cccc4c3sc3ccccc34)cccc12`, which Potency is on record?
A: inactive

Q: With `CN(C)Cc1ccc(-c2nc3cccc4c3n2CCNC4=O)cc1` as the compound, how does the Potency read?
A: 13.7 µM (active)

Q: With `CCOc1ccc(Nc2nc(-c3c(C)nc4ccccn34)cs2)cc1` as the compound, how does the Potency read?
A: inactive

Q: With `CC(C)(C(=O)NCC(F)(F)C(F)(F)F)C(=O)N[C@@H]1C(=O)Nc2ccccc2-c2ccccc21` as the compound, how does the Potency read?
A: inactive

Q: Which Potency does the source give for `COc1ccc(C2CC(c3ccccc3)=NN2c2ccc(S(N)(=O)=O)cc2)cc1` (centres undefined) here?
A: inactive

Q: Which Potency does the source give for `Clc1ccc(-c2nc3sccn3c2C=NOCc2ccc(Cl)c(Cl)c2)cc1` here?
A: inactive

system: not listed separately; test: qHTS for small molecule inhibitors of Yes1 kinase: Counter Assay (AID 686950); conditions: series mostly up to 76.9 µM;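 also: no kinase present so only ADP-Glo detection of a fixed ADP amount is tested; luminescence from ADP-Glo reporting ADP in a fixed ATP and ADP mixture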
Method in brief: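 Measuring interference with ADP-Glo, the assay ran 60 min at room temperature on an ATP/ADP mix lacking enzyme. Values were normalized to ATP-plus-ADP (maximum) and ATP-only (minimum) DMSO controls.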

Q: Which outcome does the source give for `CC(C)(C)COc1ccc(-n2cc(C(=O)O)cn2)cc1C#N` here?
A: inactive

Q: With `CO[C@H]1C[C@@H]2CC[C@@H](C)[C@@](O)(O2)C(=O)C(=O)N2CCCC[C@@H]2C(=O)O[C@H]([C@H](C)C[C@@H]2CC[C@H](OCCO)[C@H](OC)C2)CC(=O)[C@H](C)C=C(C)[C@@H](O)[C@@H](OC)C(=O)[C@H](C)C[C@H](C)C=CC=CC=C1C` as the compound, how does the outcome read?
A: inactive

Q: Which outcome does the source give for `COc1cccc2c1CCCC2CCCN1CCN(C2CCCCC2)CC1` (centres undefined) here?
A: inactive

Q: With `O=C(O)c1ccc(-c2cc3cccnc3c(-c3ccc4nonc4c3)n2)cc1` as the compound, how does the outcome read?
A: inactive

Q: Which outcome does the source give for `CC(=O)Nc1ccc([C@H](C)C(=O)Nc2ncc(C(C)C)s2)cc1` here?
A: inactive

Q: Which outcome does the source give for `CC(C)C(=O)Nc1ncc(-c2cc(C(F)F)nn2-c2c(Cl)cccc2Cl)s1` here?
A: inactive

Q: Which outcome does the source give for `O=C(Nc1ccccc1-c1cn2c(CN3CCNCC3)csc2n1)c1cnc2ccccc2n1` here?
A: inactive

Q: With `c1ccc2c(-c3cnn4cc(-c5ccc(N6CCNCC6)cc5)cnc34)ccnc2c1` as the compound, how does the outcome read?
A: inactive

Q: With `O=C1C(Cl)=C(NCCN2CCOCC2)C(=O)c2ncccc21` as the compound, how does the outcome read?
A: inactive

Q: With `COc1cc2nc(-c3ccc(N4CCN(C)CC4)cc3)nc(NCCN3CCOCC3)c2cc1OC` as the compound, how does the outcome read?
A: inactive

Q: With `O=c1cc(CN2CCOCC2)occ1OCCCCCSc1ccnc2cc(C(F)(F)F)ccc12` as the compound, how does the outcome read?
A: inactive

Q: Which outcome does the source give for `CC(C)(C)c1cc(C(=O)O)c(NC(=O)Nc2ccc3[nH]ncc3c2)s1` here?
A: inactive

Q: Which outcome does the source give for `Cc1nc(N)sc1-c1ccnc(Nc2ccc(N3CCOCC3)cc2)n1` here?
A: inactive

Q: For `COc1cc2ncnc(-n3nc(-c4ccccn4)nc3N)c2cc1OC`, which outcome is on record?
A: inactive

Q: Which outcome does the source give for `Cn1cc(C=C2C(=O)Nc3cccnc32)c2ccccc21` here?
A: inactive

Q: With `O=C(N[C@@H](c1ccccc1)[C@@H]1CCCCN1)c1cccc(C(F)(F)F)c1Cl` as the compound, how does the outcome read?
A: inactive

Q: For `Cc1ccc(F)c(NC(=O)Nc2ccc(-c3cccc4[nH]nc(N)c34)cc2)c1`, which outcome is on record?
A: inactive

Q: Which outcome does the source give for `O=c1cc(N2CCOCC2)oc2c(-c3cccc4c3sc3ccccc34)cccc12` here?
A: inactive

Q: For `CN(C)Cc1ccc(-c2nc3cccc4c3n2CCNC4=O)cc1`, which outcome is on record?
A: inactive

Q: For `CCOc1ccc(Nc2nc(-c3c(C)nc4ccccn34)cs2)cc1`, which outcome is on record?
A: inactive

Q: For `NC(CO)(CO)CCc1ccc(Sc2cccc(OCc3ccccc3)c2)cc1Cl`, which outcome is on record?
A: inactive

Q: For `CC(C)(C(=O)NCC(F)(F)C(F)(F)F)C(=O)N[C@@H]1C(=O)Nc2ccccc2-c2ccccc21`, which outcome is on record?
A: inactive

Q: With `COc1cc(N2CCC(N3CCN(C)CC3)CC2)ccc1Nc1ncc(Cl)c(Nc2ccccc2S(=O)(=O)C(C)C)n1` as the compound, how does the outcome read?
A: inactive

Q: For `COc1ncc(-c2ccc3nccc(-c4ccnnc4)c3c2)cc1NS(=O)(=O)c1ccc(F)cc1F`, which outcome is on record?
A: inactive

Q: For `COc1ccc(C2CC(c3ccccc3)=NN2c2ccc(S(N)(=O)=O)cc2)cc1` (centres undefined), which outcome is on record?
A: inactive

Q: With `Clc1ccc(-c2nc3sccn3c2C=NOCc2ccc(Cl)c(Cl)c2)cc1` as the compound, how does the outcome read?
A: inactive

Q: With `N#Cc1ccc(NC(=O)Nc2ccccc2Br)c2n[nH]nc12` as the compound, how does the outcome read?
A: inactive
